Source: PubChem (National Center for Advancing Translational Sciences (NCATS))
Shown are actives, neighbours in structure and some others; about 7.3% of the full set was active somewhere.
HEK293 viab: counter-screen for SNCA expression inhibitors: cell viability | HEK-293-SNCA-luc viability, GF-AFC fluorescence, 24 h | Potency, µM (highest dose often 57.1 µM), for the others: top-dose activity change, negative = cytotoxicity, usual class: cytotoxic | actives 0.12% (n = 150,000);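 note: potency is the fitted concentration of half-maximal effect; 0% = DMSO-treated cells and -100% = medium-only wells without cells; nearly all actives have a fitted effect of over 30% in size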
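HEK-293-SNCA-luc cells (1500/well) plated 24 h, then exposed 24 h to a dilution series; GF-AFC added 30 min at 37C, fluorescence 405/540 nm; normalised to medium-only and DMSO wells, Hill fit.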
HEK cytotox: kills HEK 293 cells | HEK 293 viability, ATP luminescence (CellTiter-Glo), 48-72 h | Potency, µM (doses to about 115 µM), for the others: at the top dose activity change, negative = cytotoxicity, usual class: inhibitors | actives 6.6% (n = 94,000) | AID 1345083; note: potency is the fitted concentration of half-maximal effect; % is set by controls: 0 for no effect and ±100 for the full control effect; nearly all actives have a fitted effect of over 60% in size
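Cytotoxicity was scored by loss of ATP-coupled luminescence (CellTiter-Glo) in HEK 293 cells. Compound treatment ran 48 or 72 hr at 37 degree Celsius, 5% CO2, 95% humidity.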
FLuc inh-1: blocks purified firefly luciferase enzyme activity; purified P. pyralis luciferase, luminescence, biochemical; Potency, µM (highest dose often 115 µM), usual class: inhibitors; actives 2.5% (n = 76,000); note: potency is the fitted concentration of half-maximal effect; % is set by controls: 0 for no effect and ±100 for the full control effect; nearly all actives have a fitted effect of over 65% in size
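Purified P. pyralis luciferase (10nM final) in 50mM Tris acetate pH 7.5, 10mM Mg acetate, 0.01% Tween-20, 0.05% BSA with 10uM D-luciferin and 10uM ATP. Compounds titrated qHTS. Luminescence imaged on CCD.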
SNCA expr inh: reduces expression of the alpha-synuclein gene; Potency, µM (titrated, usually from 57.2 µM), without a hit: at the highest dose activity change, negative = inhibition, hits mostly inhibitors; HEK-293 SNCA-luciferase knock-in, luminescence, 24 h; actives 0.17% (n = 140,000);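 note: potency is the fitted concentration of half-maximal effect; plate controls were DMSO cells for no effect and cell-free wells for full effect; nearly all actives have a fitted effect of over 45% in size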
3T3 cytotox: cytotoxic compounds in NIH 3T3 cells; NIH 3T3 viability, CellTiter-Glo ATP luminescence, 48-72 h; Potency, µM (doses to about 96.7 µM), for inactives: top-dose activity change, negative = cytotoxicity, hits mostly inhibitors; AID 1345082; actives 4.3% (n = 94,000); note: potency is the fitted concentration of half-maximal effect; % is set by controls: 0 for no effect and ±100 for the full control effect; nearly all actives have a fitted effect of over 55% in size
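ATP-dependent luminescence (CellTiter-Glo) served as the viability signal for NIH 3T3 cells treated with compound for 48 or 72 hr at 37 °C.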
IP6K1 inh: inhibitors of human IP6K1; IP6K1 kinase, ADP-Glo luminescence, 2 h; active compounds read low; actives 0.81% (n = 140,000); Q92551; activity change, % (series mostly up to about 58 µM); in the data active = activity change below about -25%; note: % is set by controls: 0 for no effect and ±100 for the full control effect
Target sequence (Q92551 whole entry, looked up): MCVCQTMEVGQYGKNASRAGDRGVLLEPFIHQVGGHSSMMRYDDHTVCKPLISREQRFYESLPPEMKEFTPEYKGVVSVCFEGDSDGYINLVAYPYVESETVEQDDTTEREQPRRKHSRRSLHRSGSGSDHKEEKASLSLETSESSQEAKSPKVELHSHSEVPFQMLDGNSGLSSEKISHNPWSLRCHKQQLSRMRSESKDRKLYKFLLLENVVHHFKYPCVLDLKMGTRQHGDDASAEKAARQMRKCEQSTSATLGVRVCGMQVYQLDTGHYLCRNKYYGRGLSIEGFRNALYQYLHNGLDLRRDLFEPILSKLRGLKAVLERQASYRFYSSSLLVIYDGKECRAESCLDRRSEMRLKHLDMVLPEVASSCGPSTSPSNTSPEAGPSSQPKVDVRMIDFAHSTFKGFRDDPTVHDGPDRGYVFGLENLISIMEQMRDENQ
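ADP-Glo luminescence measures ADP made by human IP6K1 during a 2 h RT reaction with ATP/IP6 (mix at 1.3 mM/130 uM); top library doses 57.5 and 19.1 uM final.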
FLuc SDR -ATP: firefly luciferase binding stabilization, ATP absent; Potency, µM (doses to about 32.7 µM), for the others: at the top dose activation (signal gain), hits mostly activators; Purified FLuc-C-HiBiT, Nano-Glo HiBiT luminescence, no ATP; shares compounds with FLuc inh-1; actives 7.8% (n = 1,300); note: potency is the fitted concentration of half-maximal effect; nearly all actives have a fitted effect of over 55% in size
FLuc SDR ATP: binders stabilizing firefly luciferase, plus ATP | shares compounds with FLuc inh-1 | purified FLuc-C-HiBiT + ATP, HiBiT complementation luminescence | Potency, µM (highest dose often 32.7 µM), for inactives: at the highest dose activation (gain of signal), most hits filed as activators | actives 8.7% (n = 1,300);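 note: signal reports ligand binding via conformational change of the enzyme rather than luciferase catalysis; potency is the fitted concentration of half-maximal effect; % of control where 0% means no effect; nearly all actives have a fitted effect of over 55% in size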
FLuc inh-2: inhibitors of firefly luciferase enzymatic activity | shares compounds with FLuc inh-1 | purified FLuc-C-HiBiT enzyme, luciferin luminescence | Potency, µM (highest dose often 32.7 µM), for inactives: at the highest dose activity change, negative = inhibition, hits mostly inhibitors | actives 42% (n = 1,300); note: potency is the fitted concentration of half-maximal effect; % is set by controls: 0 for no effect and ±100 for the full control effect; nearly all actives have a fitted effect of over 70% in size
Starred values were filed as active, the others as inactive; i = inactive; ? = inconclusive; . = no result given; [ ] = another dose, or the depositor's remark. Unless noted, calls come from the whole dose curve; as a rule, active = well fitted curve in the direction sought with a large enough effect; inconclusive = small, poorly fitted or top-dose-only effect, or another doubt; inactive = no such curve, though single readings can be large; an effect the other way counts as inactive or inconclusive.

SMILES	HEK293 viab	HEK cytotox	FLuc inh-1	SNCA expr inh	3T3 cytotox	IP6K1 inh	FLuc SDR -ATP	FLuc SDR ATP	FLuc inh-2
Cc1ccc(-c2cc(N)n(-c3ccc(C)cc3)n2)cc1	-4.9%	.	.	190.2%	.	7.9	23.3%	13.9%	?
COc1cccc(CN2CCc3c(cc(C(=O)Nc4cc(C)ccc4OC)n3C)C2)c1	-0.2%	31.6µM*	8.91µM*	110.4%	?	-5.7	11.8%	14.0%	-11.5%
O=C1CCC2(C(=O)NCCc3ccccc3)CCCC=C2N1c1ccccc1 (centres undefined)	-9.3%	?	3.16µM*	28.6%	-13.7%	8.2	10.8%	19.8%	?
Cc1nc2c(c(-c3ccc(O)cc3)n1)CN(Cc1ccc(OC(F)(F)F)cc1)CC2	4.5%	?	i	-12.8%	?	-5.9	.	.	.
CC1CCCCN1c1ncnc2c1cnn2-c1ccccc1 (centres undefined)	.	.	.	.	.	.	11.1µM*	?	1.11µM*
Cc1ccc(CN2C(=O)OC(c3cccc(NC(=O)c4ccc(C)cc4)c3)C2C(=O)NCC(C)C)cc1 (centres undefined)	-10.6%	?	7.08µM*	169.3%	-23.5%	2.0	13.0%	11.1µM*	?
Cc1ccc(-c2cccc(CN3CCCC(N[S+](=O)([O-])c4ccccc4)C3)c2)cc1Cl (centres undefined)	5.0%	-13.7%	.	28.9%	-22.5%	4.6	.	.	.
Cc1c(CCNC(=O)c2ccc(Br)o2)sc2nc(-c3ccc(Cl)cc3)nn12	?	.	.	77.8%	.	-14.3	19.1%	10.5%	?
CCn1cc(-c2ccncc2)cc1C(=O)NCc1cccc(OC)c1	0.1%	?	i	21.6%	?	-14.4	.	.	.
O=C(O)c1cccc2c1CCN2C(=O)c1ccc(F)cc1	5.2%	-29.0%	1.26µM*	-6.1%	?	-12.9	20.9%	1.24µM*	1.76µM*
NC(=O)C1CCCN(c2ncnc3c2cnn3-c2ccccc2)C1 (centres undefined)	.	.	.	.	.	.	?	?	11.1µM*
O=C(O)C1CCc2nc(N3CCN(C(=O)C4CCC4)CC3)sc2C1 (centres undefined)	-4.9%	-1.3%	6.31µM*	149.2%	?	-3.4	12.5%	?	8.81µM*
FC(F)(F)c1cccc(C2=NOC3(CCN(Cc4ccccc4)CC3)C2)c1	4.9%	?	i	0.3%	?	2.6	.	.	.
CCc1ccccc1NC(=O)N1C[C@@H](F)C[C@H]1C(=O)N1CCCCC1	10.5%	-12.4%	i	23.0%	-19.8%	-8.8	.	.	.
O=C1CC(c2ccccc2)N(Cc2ccc3[nH]ccc3c2)CCCCCN1 (centres undefined)	?	?	i	-9.5%	?	0.7	.	.	.
Cn1cnc(S(=O)(=O)N2CC(N(Cc3ccccc3)C3CCOCC3)C2)c1	2.4%	0.5%	i	-10.1%	-12.4%	-9.6	.	.	.
CCCOc1ccccc1C(=O)Nc1ccc(-c2nc3ccc(C)cc3s2)cc1	7.9%	.	.	-29.3%	.	-16.4	?	?	6.24µM*
CCOC(=O)C1CCCN(c2ncnc3c2cnn3-c2ccc(C)c(Cl)c2)C1 (centres undefined)	-1.9%	.	.	91.4%	.	4.2	12.2%	10.1%	-5.8%
C=CCOc1c(OC)ccc2c1CN(C1CCCC1)C(=O)CCN2C[C@@H](O)COCc1ccccc1	.	?	.	.	?	-11.6	.	.	.
COc1ccc(CN2CC(COc3ccccc3)C3(C2)CN(c2ccccc2)C3)cc1O (centres undefined)	?	28.2µM*	i	?	?	-5.3	11.5%[49.3 µM]	7.4%[49.3 µM]	-16.0%[49.3 µM]
CN1c2cc(C(=O)NCc3ccccc3Br)ccc2C(=O)N2CCCC21 (centres undefined)	-2.7%[12.5 µM]	?	i	93.0%	-25.7%	-0.5	.	.	.
CCc1ccc2oc(-c3ccc(C)c(NC(=O)c4ccc(C#N)cc4F)c3)nc2c1	5.6%	.	.	165.8%	.	-1.9	17.0%	13.2%	-14.8%
Cc1ccc(-n2nc(C)c([C@@H]3C=C[C@@H](NC(=O)NC(C)C)C3)c2C)cc1Cl	-27.1%[87.6 µM]	?	3.55µM*	9.6%[87.6 µM]	63.1µM*	-2.8	29.8%[49.3 µM]	?	14.3µM*
COc1cccc(-c2cc3c(=O)n(CCNC(=O)c4ccc5cc[nH]c5c4)ccn3n2)c1	-2.3%	?	i	7.8%	-1.1%	-16.3	.	.	.
CCOc1ccc(-n2nc(CO)c(C(=O)NCc3ccccn3)n2)cc1	-15.2%	.	.	4.4%	.	33.2	28.2%	16.8%	?
SMILES	HEK293 viab	HEK cytotox	FLuc inh-1	SNCA expr inh	3T3 cytotox	IP6K1 inh	FLuc SDR -ATP	FLuc SDR ATP	FLuc inh-2
Cc1ccc(-c2cccc(COc3cnc4c(ccn4CC(=O)O)c3)c2)c(C)c1	.	.	.	.	.	.	13.6%[49.3 µM]	7.3%[49.3 µM]	-12.7%[49.3 µM]
COc1ccc([S+](=O)([O-])N2CCCN(c3ccc4nnc(C)n4n3)CC2)cc1	.	?	.	.	?	-2.3	.	.	.
CN(c1cc(=O)c2ccnc(-c3ccc(F)c(Cl)c3)c2o1)C1CCOCC1	-0.7%[87.6 µM]	-16.8%[172 µM]	i	-12.1%[87.6 µM]	?	-1.5	.	.	.
CSc1ccc(-c2cccc(C(=O)NCC(=O)NCc3cccc(F)c3)c2)cc1	?	?	.	?	?	1.3	.	.	.
CCCN(CC1CCOC1)C(=O)Nc1ccc(C(F)(F)F)cc1 (centres undefined)	4.2%	6.3%	i	-21.9%	-9.9%	-2.2	.	.	.
COc1ccccc1C(=O)N1CCN(c2nccc(Nc3ccccc3F)n2)CC1	-14.7%[12.5 µM]	?	.	-14.3%	?	8.3	.	.	.
Cc1nn(-c2ccc(C(C)C)cc2)c(C)c1[C@@H]1C=C[C@@H](NC(=O)NC(C)C)C1	?	22.4µM*	3.55µM*	7.8%[87.6 µM]	28.2µM*	-11.0	15.8%[49.3 µM]	19.6%[49.3 µM]	?
C=CCNC(=O)c1cccc2c(C)nnn12	2.4%[87.6 µM]	-15.5%[230 µM]	14.1µM*	125.2%[87.6 µM]	-12.9%[174 µM]	6.6	10.8%[65.7 µM]	14.1%[65.7 µM]	-13.2%[65.7 µM]
CN(Cc1ccccc1)C(=O)c1cccc2c1CCN2C(=O)Nc1ccccc1	-29.3%	?	0.794µM*	?	?	-11.6	16.2%	0.394µM*	0.279µM*
O=C(NCC1CC1)c1ccc2nnc(-c3cc[nH]c3)n2c1	-14.6%[87.6 µM]	i	.	13.9%[87.6 µM]	-25.7%[138 µM]	-11.7	.	.	.
Cc1ccc(-c2nc(CNC(=O)[C@@H]3CCCN3)[nH]c2-c2ccccn2)cc1	-1.4%	?	i	-10.0%	i	4.4	.	.	.
